{
  "source": "PubChem BioAssay (Tox21)",
  "note": "Records with an inconclusive call do not appear. Where a call stands in place of a potency, no number is given. A structure can be active in one record and inactive in another. The source made the active and inactive calls. Unless noted, calls come from the whole dose curve; as a rule, active = well fitted activation curve with a large enough effect in the repeat runs; inconclusive = weak or mixed curves, or effect the other way; inactive = no such curve, though single readings can be large or run the other way.",
  "data": [
    {"biological_target": "Estrogen receptor (Homo sapiens) (UniProt P03372)", "sequence (P03372 whole entry, looked up)": "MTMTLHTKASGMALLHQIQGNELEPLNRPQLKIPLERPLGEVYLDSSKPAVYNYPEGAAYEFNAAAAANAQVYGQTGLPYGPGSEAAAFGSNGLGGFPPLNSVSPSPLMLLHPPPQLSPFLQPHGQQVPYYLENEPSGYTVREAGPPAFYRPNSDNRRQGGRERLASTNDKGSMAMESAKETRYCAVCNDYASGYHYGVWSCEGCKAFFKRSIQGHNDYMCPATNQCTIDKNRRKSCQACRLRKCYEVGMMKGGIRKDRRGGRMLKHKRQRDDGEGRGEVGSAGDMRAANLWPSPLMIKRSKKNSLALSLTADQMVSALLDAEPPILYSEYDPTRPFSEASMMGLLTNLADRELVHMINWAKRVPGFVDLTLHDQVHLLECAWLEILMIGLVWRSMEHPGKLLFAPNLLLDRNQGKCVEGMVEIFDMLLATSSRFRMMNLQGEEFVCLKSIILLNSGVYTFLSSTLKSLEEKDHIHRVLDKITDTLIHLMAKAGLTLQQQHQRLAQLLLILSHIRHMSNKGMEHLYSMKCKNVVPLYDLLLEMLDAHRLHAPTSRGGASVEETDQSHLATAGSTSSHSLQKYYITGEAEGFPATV", "assay": "qHTS assay to identify small molecule agonists of the estrogen receptor alpha (ER-alpha) signaling pathway using the BG1 cell line (AID 743079); note: nearly all actives have a fitted effect of over 20% in size; note: potency is the fitted concentration of half-maximal effect", "conditions": "BG1Luc4E2 cells, ERE-luciferase agonist, 22 h; series mostly up to 70.3 µM", "values": [
      {"smiles": "Cc1ccc(C(=O)C(C)CN2CCCCC2)cc1", "note": "(centres undefined)", "Potency": "26.6 µM (active) and inactive"},
      {"smiles": "ClC(Cl)(Cl)c1ccc(C(Cl)(Cl)Cl)cc1", "Potency": "inactive"},
      {"smiles": "COC(=O)C(C)=O", "Potency": "inactive"},
      {"smiles": "C=C(C)C(=O)OCCN(C)C", "Potency": "inactive"},
      {"smiles": "CC(=O)N(O)CCCCCNC(=O)CCC(=O)N(O)CCCCCNC(=O)CCC(=O)N(O)CCCCCN", "Potency": "inactive"},
      {"smiles": "C[C@H](CCC(=O)O)[C@H]1CC[C@H]2[C@@H]3[C@H](O)C[C@@H]4C[C@H](O)CC[C@]4(C)[C@H]3CC[C@]12C", "Potency": "inactive"},
      {"smiles": "CCCCCCCCCCCCCCC1CO1", "note": "(centres undefined)", "Potency": "inactive"},
      {"smiles": "CC(C)NCC(O)COc1ccc(CC(N)=O)cc1", "note": "(centres undefined)", "Potency": "inactive"},
      {"smiles": "NCCCN(CCO)CCO", "Potency": "inactive"},
      {"smiles": "CCCCCCCCCCCCCCCBr", "Potency": "inactive"},
      {"smiles": "Cc1ncsc1CCO", "Potency": "inactive"},
      {"smiles": "O=C(Nc1ccccc1)OCC(CN1CCCCC1)OC(=O)Nc1ccccc1", "note": "(centres undefined)", "Potency": "inactive"},
      {"smiles": "CC(C(=O)O)c1ccc(-c2ccccc2)c(F)c1", "note": "(centres undefined)", "Potency": "4.52 µM (active) and inactive"},
      {"smiles": "O=C(C(=O)c1ccc(Br)cc1)c1ccc(Br)cc1", "Potency": "inactive"},
      {"smiles": "OCC1CC2CC1C1CCC(CO)C21", "note": "(centres undefined)", "Potency": "inactive"},
      {"smiles": "CCCCCCCCCO", "Potency": "inactive"},
      {"smiles": "CCCCCCCCC(CO)CCCCCC", "note": "(centres undefined)", "Potency": "inactive"},
      {"smiles": "CC(=O)CC(=O)c1ccccc1", "Potency": "34.6 µM (active)"},
      {"smiles": "CC[C@H](C)[C@@H](C(=O)O)n1sc2ccccc2c1=O", "Potency": "inactive"},
      {"smiles": "N=C(N=C(N)N)N1CCOCC1", "Potency": "inactive"},
      {"smiles": "N[C@H]1C(O)O[C@H](CO)[C@H](O)[C@@H]1O", "note": "(some centres undefined)", "Potency": "inactive"},
      {"smiles": "O=C(O)COC(=O)Cc1ccccc1Nc1c(Cl)cccc1Cl", "Potency": "inactive"},
      {"smiles": "CC(C)(C)C1CCCCC1O", "note": "(centres undefined)", "Potency": "inactive"},
      {"smiles": "N#CCCNCCC#N", "Potency": "inactive"},
      {"smiles": "NCCCOCCOCCOCCCN", "Potency": "inactive"},
      {"smiles": "N#CCc1cccc(C(F)(F)F)c1", "Potency": "inactive"},
      {"smiles": "Cc1ccc(C(N)=O)cc1N", "Potency": "inactive"},
      {"smiles": "C=CC[N+]1([C@H]2C[C@H]3[C@@H]4CC[C@H]5C[C@H](OC(C)=O)[C@@H](N6CCCCC6)C[C@]5(C)[C@H]4CC[C@]3(C)[C@H]2OC(=O)CC)CCCCC1", "Potency": "inactive"},
      {"smiles": "CN(C)CCCOc1nn(Cc2ccccc2)c2ccccc12", "Potency": "inactive"},
      {"smiles": "CC(=O)NCCCS(=O)(=O)O", "Potency": "inactive"},
      {"smiles": "CCOC(=O)CC(C)C", "Potency": "inactive"},
      {"smiles": "CC(=O)SCc1ccco1", "Potency": "inactive"},
      {"smiles": "Cn1c(=O)c2c(ncn2CC(O)CO)n(C)c1=O", "note": "(centres undefined)", "Potency": "inactive"},
      {"smiles": "CCOC(=O)CC(=O)c1cc(F)c(Cl)nc1Cl", "Potency": "inactive"},
      {"smiles": "Nc1nc(N)c2nc(CNc3ccc(C(=O)N[C@@H](CCC(=O)O)C(=O)O)cc3)cnc2n1", "Potency": "inactive"},
      {"smiles": "COCCOCCOCCOCCOC", "Potency": "inactive"},
      {"smiles": "O=C(Cl)c1ccc([N+](=O)[O-])cc1", "Potency": "inactive"}
    ]},
    {"system": "not listed separately", "assay": "qHTS assay to identify small molecule antagonists of the estrogen receptor alpha (ER-alpha) signaling pathway using the BG1 cell line (AID 743080; calls by dose curve;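 note: BG1 cells stimulated with 17beta-estradiol alongside compound; nearly all actives have a fitted effect of over 25% in size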)", "conditions": "BG1Luc4E2 ERE-luciferase antagonist mode, luminescence; series mostly up to 70.3 µM", "how_it_was_run": "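Readout is ONE-Glo luminescence, taken 30 min at room temperature after reagent addition, preceded by a CellTiter-Fluor viability read; BG1-Luc-4E2 cells had received compound and 17beta-estradiol for 21.5 h at 37 C.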", "values": [
      {"smiles": "Cc1ccc(C(=O)C(C)CN2CCCCC2)cc1", "note": "(centres undefined)", "Potency": "inactive"},
      {"smiles": "ClC(Cl)(Cl)c1ccc(C(Cl)(Cl)Cl)cc1", "Potency": "inactive"},
      {"smiles": "COC(=O)C(C)=O", "Potency": "inactive"},
      {"smiles": "C=C(C)C(=O)OCCN(C)C", "Potency": "inactive"},
      {"smiles": "CC(=O)N(O)CCCCCNC(=O)CCC(=O)N(O)CCCCCNC(=O)CCC(=O)N(O)CCCCCN", "Potency": "inactive"},
      {"smiles": "C[C@H](CCC(=O)O)[C@H]1CC[C@H]2[C@@H]3[C@H](O)C[C@@H]4C[C@H](O)CC[C@]4(C)[C@H]3CC[C@]12C", "Potency": "inactive"},
      {"smiles": "CCCCCCCCCCCCCCC1CO1", "note": "(centres undefined)", "Potency": "inactive"},
      {"smiles": "CC(C)NCC(O)COc1ccc(CC(N)=O)cc1", "note": "(centres undefined)", "Potency": "inactive"},
      {"smiles": "NCCCN(CCO)CCO", "Potency": "inactive"},
      {"smiles": "CCCCCCCCCCCCCCCBr", "Potency": "inactive"},
      {"smiles": "Cc1ncsc1CCO", "Potency": "inactive"},
      {"smiles": "O=C(Nc1ccccc1)OCC(CN1CCCCC1)OC(=O)Nc1ccccc1", "note": "(centres undefined)", "Potency": "inactive"},
      {"smiles": "CC(C(=O)O)c1ccc(-c2ccccc2)c(F)c1", "note": "(centres undefined)", "Potency": "inactive"},
      {"smiles": "O=C(C(=O)c1ccc(Br)cc1)c1ccc(Br)cc1", "Potency": "inactive"},
      {"smiles": "OCC1CC2CC1C1CCC(CO)C21", "note": "(centres undefined)", "Potency": "inactive"},
      {"smiles": "CCCCCCCCCO", "Potency": "inactive"},
      {"smiles": "CCCCCCCCC(CO)CCCCCC", "note": "(centres undefined)", "Potency": "inactive"},
      {"smiles": "CC(=O)CC(=O)c1ccccc1", "Potency": "inactive"},
      {"smiles": "CC[C@H](C)[C@@H](C(=O)O)n1sc2ccccc2c1=O", "Potency": "inactive"},
      {"smiles": "N=C(N=C(N)N)N1CCOCC1", "Potency": "inactive"},
      {"smiles": "N[C@H]1C(O)O[C@H](CO)[C@H](O)[C@@H]1O", "note": "(some centres undefined)", "Potency": "inactive"},
      {"smiles": "O=C(O)COC(=O)Cc1ccccc1Nc1c(Cl)cccc1Cl", "Potency": "inactive"},
      {"smiles": "CC(C)(C)C1CCCCC1O", "note": "(centres undefined)", "Potency": "inactive"},
      {"smiles": "N#CCCNCCC#N", "Potency": "inactive"},
      {"smiles": "NCCCOCCOCCOCCCN", "Potency": "inactive"},
      {"smiles": "N#CCc1cccc(C(F)(F)F)c1", "Potency": "inactive"},
      {"smiles": "Cc1ccc(C(N)=O)cc1N", "Potency": "inactive"},
      {"smiles": "C=CC[N+]1([C@H]2C[C@H]3[C@@H]4CC[C@H]5C[C@H](OC(C)=O)[C@@H](N6CCCCC6)C[C@]5(C)[C@H]4CC[C@]3(C)[C@H]2OC(=O)CC)CCCCC1", "Potency": "inactive"},
      {"smiles": "CN(C)CCCOc1nn(Cc2ccccc2)c2ccccc12", "Potency": "inactive"},
      {"smiles": "CC(=O)NCCCS(=O)(=O)O", "Potency": "inactive"},
      {"smiles": "CCOC(=O)CC(C)C", "Potency": "inactive"},
      {"smiles": "CC(=O)SCc1ccco1", "Potency": "inactive"},
      {"smiles": "Cn1c(=O)c2c(ncn2CC(O)CO)n(C)c1=O", "note": "(centres undefined)", "Potency": "inactive"},
      {"smiles": "CCOC(=O)CC(=O)c1cc(F)c(Cl)nc1Cl", "Potency": "inactive"},
      {"smiles": "Nc1nc(N)c2nc(CNc3ccc(C(=O)N[C@@H](CCC(=O)O)C(=O)O)cc3)cnc2n1", "Potency": "inactive"},
      {"smiles": "COCCOCCOCCOCCOC", "Potency": "inactive"},
      {"smiles": "O=C(Cl)c1ccc([N+](=O)[O-])cc1", "Potency": "inactive"}
    ]}
  ]
}
